# Source: PubChem
# This is a sample that favours compounds with a hit; in the whole collection about 8.3% have one here.
# HCV inhibitor – qHTS Assay for Inhibitors of Hepatitis C Virus (HCV); AID 651820, 2012; actives 3.4% (n = 340,000); Huh7.5.1 HCVcc-Cre infection, luciferase reporter, 44 h; Potency, µM (series often up to 41.8 µM), hits mostly inhibitors
#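 Cells (1,000/well) were plated 4 h before compound, then infected with HCVcc-Cre virus (~0.5 moi). After 44 h further culture, infection was read as luciferase luminescence following a 15 min substrate incubation at room temperature.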
# Giardia FBPA inh – qHTS Assay for Inhibitors of Fructose-1,6-bisphosphate Aldolase from Giardia Lamblia; actives 0.71% (n = 290,000); purified Giardia FBPA; A8B2U2; Potency, µM (top dose mostly 59.6 µM), most hits filed as inhibitors; AID 2451, 2010; note: nearly all actives have a fitted effect of over 55% in size
# Target sequence (A8B2U2 whole entry, looked up): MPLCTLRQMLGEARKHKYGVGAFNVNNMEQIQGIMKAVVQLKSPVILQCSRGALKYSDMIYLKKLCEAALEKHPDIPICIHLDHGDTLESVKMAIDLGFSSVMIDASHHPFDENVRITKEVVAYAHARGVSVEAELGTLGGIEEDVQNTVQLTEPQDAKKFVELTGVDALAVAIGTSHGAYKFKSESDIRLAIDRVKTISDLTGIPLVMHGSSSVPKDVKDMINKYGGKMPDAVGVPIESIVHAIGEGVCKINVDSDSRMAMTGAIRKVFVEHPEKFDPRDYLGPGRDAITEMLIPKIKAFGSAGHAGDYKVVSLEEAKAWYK
#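 40 nM FBPA preincubated 10 min at RT with compound (up to 57.5 uM final), then substrate plus GAPDH/TPI/NAD/arsenate coupling and diaphorase/resazurin added. Fluorescence read after 20 min at RT, 525/598 nm.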
# HCMV antiviral – qHTS Assay for inhibitors of the human cytomegalovirus (HCMV) | HFF cells, HCMV-luciferase reporter, 72 h; hits give low values | activity change, negative = inhibition, % at 57.5 µM | actives 4.5% (n = 410,000) | AID 1259415, 2018; in the data active = activity change below about -60%; inconclusive = no clear call, values can overlap the other calls; inactive = above about -39%
#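 Cell-based, HFFs, 1000 cells/well, 16 h 37C; cpds in DMSO + HCMV-luc, MOI 1 PFU/cell; 72 h 37C; OneGlo luminescence after 5 min RT; norm. to buffer vs Salinomycin 10uM.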
# MARV entry inh – qHTS for inhibitors of binding or entry into cells for Marburg Virus | AID 540276, 2011 | Potency, µM (top dose mostly 37.8 µM), usual class: inhibitors | actives 1.8% (n = 300,000) | Marburg virus pseudotyped entry inhibition, cell reporter; calls by dose curve; tested in HEK293 cells
# FMDV antiviral – High Throughput Screening for Foot and Mouth Disease Virus Antivirals; FMDV antiviral cell-based qHTS; Potency, µM (doses to about 57.9 µM), usual class: inhibitors; actives 1.2% (n = 410,000); calls by dose curve; tested in HEK293T cells; note: read-out not given here; nearly all actives have a fitted effect of over 45% in size
# LASV entry inh – qHTS for Inhibitors of binding or entry into cells for Lassa Virus | Potency, µM (titrated, usually from 37.9 µM), hits mostly inhibitors | actives 1.2% (n = 300,000) | Lassa virus pseudotype entry inhibition, cell reporter; calls by dose curve; tested in HEK293 cells; note: nearly all actives have a fitted effect of over 50% in size
# Numbers stand for hits; 0 = inactive; ? = inconclusive; - = no result shown; ! = repeats disagree; [ ] = remark or other dose. Unless noted, calls come from the whole dose curve; as a rule, active = well fitted curve in the direction sought with a large enough effect; inconclusive = small, poorly fitted or top-dose-only effect, or another doubt; inactive = no such curve, though single readings can be large; an effect the other way counts as inactive or inconclusive.
SMILES,HCV inhibitor,Giardia FBPA inh,HCMV antiviral,MARV entry inh,FMDV antiviral,LASV entry inh
N#C/C(=C/c1ccc(N2CCCCCC2)o1)c1ccc(Cl)cc1,?,?,-,?,25.1µM,0
Cc1ccc(-c2noc(CCC(=O)NCCCN3CCN(c4cccc(Cl)c4)CC3)n2)cc1,11µM,0,0,?,?,?
CNC(=O)c1cnc2sc(N3CCCCCC3)nn2c1=O,-,-,0,-,0,?
COc1ccc(/C=C/CN2CCC(CO)(Cc3ccccc3Cl)CC2)cc1,?,0,-70,?,0,0
CN1C=CC(=C2C=CN(C)C=C2)C=C1,-,0,-,-,-,-
CCc1nc(SCC(=O)N2CCCc3ccccc32)c2oc3ccccc3c2n1,11µM,0,0,?,0,18µM
CCN1CCN(CCCNC(=O)CCc2nc(-c3ccc(OC)cc3)no2)CC1,0,0,0,-,0,-
O=C1C=CC2(C=C1)O[C@H](Cc1ccccc1)[C@@H](Cc1ccccc1)O2,2.51µM,-,-98.7,2.82µM,3.98µM,7.08µM
CC(=O)/C(=C\c1ccccc1)CC(=O)O,-,0,-,-,0,-
COc1cc(NC(=O)c2nccn2C)cc(C(=O)Nc2cccc(C(F)(F)F)c2)c1,2.5µM,0,0,-,0,-
CC(=O)O[C@]1(C(C)=O)CC[C@H]2[C@@H]3C=C(Cl)C4=CC(=O)[C@@H]5C[C@@H]5[C@]4(C)[C@H]3CC[C@@]21C,0,-,-90!,?,?,16µM
C/C(=N\NC(=O)c1ccc(NS(=O)(=O)c2cccs2)cc1)c1ccc(Cl)cc1,?,0,0,0,0,0
Cc1oncc1C(=O)Nc1ccc(C(F)(F)F)cc1,0[8.37 µM],0,-69,7.1µM,0,?
CCn1c(=O)n(CC)c2cc(N3CCCC3)c(NC(=O)c3ccccc3F)cc21,13µM,0,0,?,0,?
CCCCNc1nc(Nc2ccc(C)c(Cl)c2)c2cnn(C)c2n1,13µM,0,0,-,?,-
O=C(CCCCCn1c(SCc2ccncc2)nc2ccccc2c1=O)NCc1ccco1,10µM,0,0,?,0,0
CC1=C(C(N)=O)C(c2ccc(C)cc2)n2nc(SCc3ccccc3)nc2N1 (stereo unspecified),-,-,0,?,0,0
COc1cccc(CC2(CO)CCCN(Cc3cc4ccccc4[nH]3)C2)c1 (stereo unspecified),0,0,0,3.98µM,0,?
Cc1cccc(C(=O)Nc2ccc(NC(=O)c3cccc(C)c3)cc2)c1,-,-,0,-,0,-
Cc1ccccc1OCC(=O)Nc1cc(S(=O)(=O)N2CCCCC2)ccc1N1CCN(C)CC1,11.2µM,0,?,?,0,?
COc1cccc(NC(=O)c2sc3nc(C)c(C(=O)Nc4ccc(C)cc4C)c(-c4ccc(C)o4)c3c2N)c1,-,-,0,?,0,?
CCOC(=O)c1ccc(Nc2cc(C)nc(C)c2C(=O)OCC)cc1,0,0,0,0,0,0
COC(=O)c1c(C)[nH]c(C(=O)/C=C/c2ccc(C)cc2)c1C,0,0,-90.4,-,?,-
OCC(O)C(O)C(O)C(O)C(O)CO (stereo unspecified),-,0,-,-,0,-
Nc1nccc(C#Cc2cncnc2Nc2ccc(OCc3cccc(F)c3)c(Cl)c2)n1,-,-,-,-,-,17.7µM
SMILES,HCV inhibitor,Giardia FBPA inh,HCMV antiviral,MARV entry inh,FMDV antiviral,LASV entry inh
CCC(=O)N1CCN(c2nc(CC)nc3sc4c(c23)CCCC4)CC1,?,0,0,0,?,?
Cc1nnc(-c2ccc(C)c(-c3ccc(C(=O)NCc4ccc(Cl)cc4)cc3)c2)o1,-,-,-,-,-,0.628µM
CC(=O)OC1CC2(O)C3CCC4CC(O)CCC4(C)C3CCC2(C)C1C1=CC(=O)OC1 (stereo unspecified),?,-,-97,?,?,?
O=C(/C=C/c1ccc(F)cc1)NNC(=O)CCN1CCN(Cc2ccccc2)CC1,0,0,-96.2,?,0,?
CC/C=C\C/C=C\C/C=C\C/C=C\C/C=C\C/C=C\CCC(=O)O[C@H](COCCCCCCCCCCCCCCCC)COP(=O)([O-])OCC[N+](C)(C)C,-,0,-,-,-,-
CSCC[C@H](NC(=O)[C@@H](NC(=O)[C@H](CCC(=O)O)NC(=O)[C@H](CCSC)NC(=O)[C@H](CC(N)=O)NC(=O)[C@H](CCC(=O)O)NC(=O)[C@H](CC(N)=O)NC(=O)[C@H](CO)NC(=O)[C@H](C)N)[C@@H](C)O)C(=O)O,-,0,-,-,-,-
Cc1ccc(S(=O)(=O)N2CCN(Cc3ccccc3Cl)CC2)cc1,-,-,0,-,0,0
CCOC(=O)C1(Cc2ccc(OC)cc2)CCN(S(C)(=O)=O)CC1,0,0,0,0,0,0
CCOc1ccc2c(c1)sc(N)[n+]2Cc1cc(C)cc2cccnc12,?,0,0,?,?,?
CSc1n[nH]c(-c2cccs2)n1,-,-,0,-,-,-
O=c1oc2ccccc2c(N2CCCC2)c1[N+](=O)[O-],0,0,-94.1,0,0,0
CCOc1ccccc1N1C(=O)CN(Cc2ccc(OC)c(OC)c2)C1=S,12.6µM,0,0,-,0,-
CCOc1ccc(N(C(=O)CNC(=O)c2ccco2)C(C(=O)NC2CCCC2)c2ccncc2)cc1 (stereo unspecified),0,0,0,0,0,0
CCN1CCN(C(=O)c2ccc3c(c2)N(Cc2cccc(Cl)c2)C(=O)c2ccccc2S3(=O)=O)CC1,-,-,-65.3,-,0,?
O=C(NCC(c1ccc2c(c1)OCO2)N1CCN(c2ccccc2)CC1)c1ccccc1 (stereo unspecified),-,-,0,-,0,?
Cc1cccc(NC(=O)CSc2nnc(CNC(=O)c3ccc(S(=O)(=O)N(C)C)cc3)n2-c2ccccc2)c1,?,0,0,?,0,?
Cc1cc(Cl)c(S(=O)(=O)N2CCSCC2)cc1OCC(=O)NC1CCCCC1,6.31µM,0,-95.3,9.2µM,0,?
